Compounds with a hit are over-represented: about 8% of the library has one in this group of screens.
HCV inhibitor: blocks hepatitis C virus. AID 651820. 340,000 compounds, 3.4% hits. Huh7.5.1 HCVcc-Cre infection, luciferase reporter, 44 h. Potency, µM (doses to about 41.8 µM), without a hit: top-dose activity change, negative = inhibition, hits mostly inhibitors; active means well fitted inhibition curve with a large enough effect; inconclusive means small, poorly fitted or top-dose-only effect, or another doubt; inactive means no such curve, though single readings can be large or run the other way; further: potency means the concentration at half of the fitted maximal effect; on the % scale 0 is the no-effect control and ±100 the full control effect
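Reporter virus HCVcc-Cre (~0.5 moi) infects cells exposed to compound; seeding density 1,000 cells/well with 4 h settling beforehand. Luminescence, 15 sec read, taken 44 h post-infection following a 15 min RT substrate incubation.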
LASV entry inh: Lassa virus entry inhibition; Lassa virus pseudotype entry inhibition, cell reporter; 300,000 compounds, 1.2% hits; Potency, µM (top dose mostly 37.9 µM), without a hit: at the top dose activity change, negative = inhibition, most hits filed as inhibitors; AID 540256; calls by dose curve; tested in HEK293 cells; further: potency means the concentration at half of the fitted maximal effect; on the % scale 0 is the no-effect control and ±100 the full control effect; nearly all actives have a fitted effect of over 50% in size
SARS PLpro yeast: blocks SARS-CoV papain-like protease in a yeast assay; AID 485353; S. cerevisiae expressing SARS-CoV PLpro, growth rescue; 330,000 compounds, 0.19% hits; Potency, µM (doses to about 32.9 µM), without a hit: at the top dose activity, positive = growth rescue, most hits filed as activators; calls by dose curve; further: potency means the concentration at half of the fitted maximal effect; 0% is about no effect; nearly all actives have a fitted effect of over 55% in size
Marburg entry inh: Marburg virus entry inhibition; Potency, µM (doses to about 37.8 µM), without a hit: top-dose activity change, negative = inhibition, hits mostly inhibitors; 300,000 compounds, 1.8% hits; Marburg virus pseudotyped entry inhibition, cell reporter; AID 540276; calls by dose curve; tested in HEK293 cells; further: potency means the concentration at half of the fitted maximal effect; on the % scale 0 is the no-effect control and ±100 the full control effect
FMDV antiviral: antivirals against foot and mouth disease virus; FMDV antiviral cell-based qHTS; Potency, µM (titrated, usually from 57.9 µM), inactives show at the highest dose activity change, negative = inhibition, hits mostly inhibitors; 410,000 compounds, 1.2% hits; AID 1159524; calls by dose curve; tested in HEK293T cells; further: read-out not given here; potency means the concentration at half of the fitted maximal effect; on the % scale 0 is the no-effect control and ±100 the full control effect; nearly all actives have a fitted effect of over 45% in size
HCMV inh: human cytomegalovirus inhibition. activity change, negative = inhibition, % at 57.5 µM. HFF cells, HCMV-luciferase reporter, 72 h; stronger effect = lower value. 410,000 compounds, 4.5% hits. AID 1259415; in the data active means activity change below about -60%; inconclusive means no clear call, values can overlap the other calls; inactive means above about -39%; further: on the % scale 0 is the no-effect control and ±100 the full control effect
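Two compound doses tested in HFFs infected with HCMV-luciferase, MOI 1 PFU/cell, 72 h at 37C. Lysate luminescence read with OneGlo; data normalized against buffer-only and 10uM Salinomycin inhibitor controls.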
Numbers without * were called inactive; ? = inconclusive; . = no result given; [ ] = remark or other dose.

SMILES	HCV inhibitor	LASV entry inh	SARS PLpro yeast	Marburg entry inh	FMDV antiviral	HCMV inh
CC(=O)Nc1ccc(NC(=O)CN(c2ccc([N+](=O)[O-])cc2)S(=O)(=O)c2ccccc2)cc1	-20%	.	1%	.	-2%	?
COc1ccc2[nH]c3c(c(=O)c2c1)CCCC3	.	.	.	.	3%	-26
Oc1ccc(Br)cc1/C=N/Nc1nc(N2CCCCC2)nc(N2CCOCC2)n1	?	-20%[46.1 µM]	-2%	2.5µM*	-18%	?
CCCS(=O)(=O)c1c(S(=O)(=O)CCC)c2c(N)cccn2c1C(=O)c1ccc(OC)cc1	25µM*	?	0%	?	12%	?
N#C/C(=C/c1cn(-c2ccccc2)nc1-c1cccc(OCc2ccc(F)cc2)c1)C(=O)NCCCn1ccnc1	5.6µM*	?	-38%	?	-7%	13
Cc1ccc(C)c(Sc2ccc(NC(=O)CCl)cc2)c1	?	?	-63%	?	20µM*	8
COc1cc(-c2cc(C(=O)Nc3ccc(S(=O)(=O)NCc4ccco4)cc3)c3ccccc3n2)cc(OC)c1OC	0.28µM*	?	2%	?	?	-63*
CCCOC(=O)c1ccc(NC(=O)CSC2=Nc3ccccc3C3CC=NN23)cc1 (stereo not drawn)	3%	2%	-6%	-3%	-8%	54
COc1cc(Br)cc(/C=C/c2ccc3cccc(O)c3n2)c1OC	-11%	.	-1%	.	-19%	-17
COc1ccc(/C=C2\COc3ccccc3C2=O)cc1OC	-27%	?	-81%	?	-23%	?
CN(C)S(=O)(=O)c1cccc(NC(=O)Cc2ccc(Cl)cc2)c1	4%	13µM*	-1%	-17%	?	?
O=C(COC(=O)c1ccccc1[N+](=O)[O-])c1ccc(C2CCCCC2)cc1	-30%	-30%	2%	?	11µM*	?
COCCNc1nc2c(c(=O)n(C)c(=O)n2C)n1Cc1c(F)cccc1Cl	.	?	.	?	?	-19
COc1ccccc1OCCn1cc(/C=N/NC(N)=S)c2ccccc21	8.9µM*	.	11%	.	?	?
COC(=O)c1cc(OC)c(OC)cc1NC(=O)c1csc(C)c1	-13%	-14%[46.1 µM]	?	-14%[46.1 µM]	-19%	-67*
CCOCCn1ccc2c(OCC(=O)Nc3ccc(OC)c(OC)c3)cccc2c1=O	?	-9%	0%	?	25µM*	?
CCCS(=O)(=O)c1ncc(Cl)c(C(=O)Nc2c(C(=O)c3ccccc3)oc3ccccc23)n1	.	12%[46.1 µM]	.	-6%[46.1 µM]	?	28
COC(=O)c1cc(=O)n(Cc2ccc3c(c2)OCO3)c(=Nc2ccccc2)s1	-4%	.	-6%	0%	35µM*	8
CC1CCN(C(c2ccccc2)c2sc3nc(-c4ccco4)nn3c2O)CC1 (stereo not drawn)	.	-22%[46.1 µM]	.	.	9%	?
Cc1ccc(CNC(=O)CCc2c(C)nc3nc(C)nn3c2C)cc1	.	0%[46.1 µM]	.	9%[46.1 µM]	17%	9
Cc1ccc(NC(=O)C(Cc2ccccc2)NS(=O)(=O)c2ccc3c(c2)CCC(=O)N3)cc1 (stereo not drawn)	.	-17%[46.1 µM]	.	-4%[46.1 µM]	-2%	-8
Cc1cc(Nc2ccc(C)c(Cl)c2)nc(N2CCOCC2)n1	?	?	-3%	?	-15%	79
CC[C@]12c3[nH]c4ccc(Cl)cc4c3CCN1C(=O)[C@@H](CC(=O)NCc1ccco1)C[C@@H]2C(=O)N1CCN(C(=O)C2CC2)CC1	3%	.	4%	.	-14%	2
COc1ccc(NC(=O)c2cc(C(C)=O)n3ccccc23)cc1	.	5%[46.1 µM]	.	.	19%	31
Cc1ccc(NC(=O)c2oc3ccc(S(=O)(=O)N4CCCCCC4)cc3c2C)cc1Cl	.	-10%[46.1 µM]	.	.	?	-15
COC(=O)[C@@H]1CCCN1C(=O)c1cnn(-c2ncc3c(n2)-c2ccccc2CCC3)c1C1CC1	.	.	.	.	9%	.
CC(=Nc1ccc2c(c1)CCC2)c1c(O)n(C2CCCCC2)c(=O)[nH]c1=O	11%	-6%	1%	-4%	29%	-15
COc1ccc2c(OC)cc(-c3ccccc3)nc2c1	10µM*	0%	-34%	-12%	-12%	-5
Cc1c(Cl)cccc1NC(=S)NCCc1ccc(C(F)(F)F)cc1	11µM*	?	-24%	10µM*	-22%	-33
